Test results from PubChem BioAssay (NCATS).
Results filed as inconclusive are left out. Where a call stands in place of a potency, no number is given. Activity calls are given as the source filed them. Calls follow the shape of the dose curve; as a rule, active = well fitted curve in the direction sought with a large enough effect; inconclusive = small, poorly fitted or top-dose-only effect, or another doubt; inactive = no such curve, though single readings can be large; an effect the other way counts as inactive or inconclusive.

Key:
[1] = molecular target: Glutathione peroxidase 1 (Homo sapiens) (UniProt P07203); test: Primary qHTS Assay for Inhibitors of Recombinant Selenoprotein Glutathione Peroxidase 1 (GPX1) (AID 1845191); also: nearly all actives have a fitted effect of over 65% in size
Outline: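 GPX1 10 nM, GR 100 nM, GSH 1 mM, NADPH 0.5 mM, CHP 0.5 mM (final). 30-min cpd preincubation, RT. Ex340/Em450 read t=0, t=15 min.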

[2] = molecular target: Phospholipid hydroperoxide glutathione peroxidase GPX4 (Homo sapiens) (UniProt P36969); test: Primary qHTS Assay for Inhibitors of Recombinant Selenoprotein Glutathione Peroxidase 4 (GPX4) (AID 1845192); also: nearly all actives have a fitted effect of over 65% in size; also: potency is read from the fitted curve at half-maximal effect
Outline: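 qHTS, GR-coupled: GPX4 200 nM + cpd 30 min RT → GSH 1 mM, NADPH 0.5 mM, GR 100 nM → CHP 0.5 mM start; fluor 340/450 at t0 and t15 min; no-enzyme wells as control.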

[3] = molecular target: Luciferin 4-monooxygenase (Photinus pyralis) (UniProt P08659); test: Primary firefly luciferase (FLuc) qHTS assay for identification of artifact compounds. (AID 1845220); conditions: outcome: dose series up to 54.1 µM; also: series mostly up to about 54 µM; nearly all actives have a fitted effect of over 60% in size
Outline: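 Reaction readout was CCD-imaged luminescence, taken 5 min after adding 10 nM purified firefly enzyme to compound-treated wells holding 10 uM luciferin and ATP in pH 7.6 buffer.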

[4] = Primary fluorescence-based thiol-reactive (MSTI) qHTS assay for identification of artifact compounds. (AID 1845221);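 also: series mostly up to about 54 µM; thiol-reactive compounds lower the probe fluorescence signal; nearly all actives have a fitted effect of over 65% in size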
Outline: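 Probe: MSTI 4 uM, PBS pH 7.4, 2% DMSO. Incubation 1 h, RT, light-protected. Readout fluorescence 525/598 nm.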

[5] = molecular target: Cytochrome P450 3A4 (Homo sapiens) (UniProt P08684); test: qHTS for inhibitors of CYP3A4 against the NCATS DSHEA and TCM libraries (AID 1919971);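 also: inhibition lowers luminescence from luciferin made by CYP3A4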
Outline: (§1)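 Each CYP isoform and its pro-luciferin substrate, at isoform-specific final concentrations, were preincubated 15 min at RT with substances. NADPH regeneration solution (1x) started a 30-45 min reaction, and P450-Glo luminescence was read.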

[6] = molecular target: Cytochrome P450 2D6 (Homo sapiens) (UniProt P10635); test: qHTS for inhibitors of CYP2D6 against the NCATS DSHEA and TCM libraries (AID 1919972)
Outline: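 CYP2D6 enzyme with pro-luciferin substrate in manufacturer buffer (typically 100 mM KPO4), preincubated 15 min RT with substances (most at 19.5 nM upward); NADPH regeneration system (1x) started 30–45 min RT reaction; P450-Glo luminescence read after 30 min; quinidine as intraplate control.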

[7] = molecular target: Cytochrome P450 2C9 (Homo sapiens) (UniProt P11712); test: qHTS for inhibitors of CYP2C9 against the NCATS DSHEA and TCM libraries (AID 1919973); also: potency is read from the fitted curve at half-maximal effect
Outline: as §1

[8] = molecular target: Cytochrome P450 2C19 (Homo sapiens) (UniProt P33261); test: qHTS for inhibitors of CYP2C19 against the NCATS DSHEA and TCM libraries (AID 1919974);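 also: luminescence from luciferin released by CYP2C19 oxidation of a pro-luciferin substrate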
Outline: as §1

[9] = system: Nanoluciferase (engineered Oplophorus gracilirostris luciferase); test: Primary Nanoluciferase (NLuc) qHTS assay for identification of artifact compounds. (AID 1845222);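 also: NLuc secreted into diluted conditioned medium of S16 cells; series mostly up to about 54 µM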
Outline: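 Concentration-response data were obtained by luminescence after 5 min with Nano-Glo substrate at 1:100. The enzyme was diluted S16 NLuc-expressing cell medium, preincubated with compound for 15 min at RT. Curves were fitted with a 4-parameter Hill model.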

[10] = Primary redox qHTS assay for identification of artifact compounds. (AID 1845223)
Outline: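 Redox-cycling detection via DTT (250 uM final) oxidation coupled to Amplex Red (25 uM)/HRP (250 mU/mL) in HBSS. 15 min preincubation plus 30 min after DTT, room temperature. Ex/Em 525/598 nm; 4-parameter Hill fit against DMSO and 10 uM DA3003.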

Sequence of Cytochrome P450 2C19 (Homo sapiens) (P33261 whole entry, looked up): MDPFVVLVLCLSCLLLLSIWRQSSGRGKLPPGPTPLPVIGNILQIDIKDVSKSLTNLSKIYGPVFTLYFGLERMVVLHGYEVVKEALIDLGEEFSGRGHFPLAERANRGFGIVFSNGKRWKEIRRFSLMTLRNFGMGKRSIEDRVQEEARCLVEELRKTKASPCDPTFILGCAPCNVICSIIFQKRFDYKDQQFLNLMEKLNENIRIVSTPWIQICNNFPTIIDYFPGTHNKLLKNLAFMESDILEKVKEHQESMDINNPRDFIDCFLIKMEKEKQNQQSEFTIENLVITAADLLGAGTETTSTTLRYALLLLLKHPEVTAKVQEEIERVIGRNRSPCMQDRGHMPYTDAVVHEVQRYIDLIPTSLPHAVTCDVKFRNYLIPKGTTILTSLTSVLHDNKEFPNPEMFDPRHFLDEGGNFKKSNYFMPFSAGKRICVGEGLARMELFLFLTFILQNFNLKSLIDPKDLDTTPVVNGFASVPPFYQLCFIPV
Sequence of Glutathione peroxidase 1 (Homo sapiens) (P07203 whole entry, looked up): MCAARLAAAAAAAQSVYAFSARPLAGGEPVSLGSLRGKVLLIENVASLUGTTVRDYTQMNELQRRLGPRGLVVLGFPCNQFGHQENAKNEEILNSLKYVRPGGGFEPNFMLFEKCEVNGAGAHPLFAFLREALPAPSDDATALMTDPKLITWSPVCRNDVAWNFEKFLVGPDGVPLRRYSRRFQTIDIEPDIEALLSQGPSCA
Sequence of Cytochrome P450 3A4 (Homo sapiens) (P08684 whole entry, looked up, canonical isoform): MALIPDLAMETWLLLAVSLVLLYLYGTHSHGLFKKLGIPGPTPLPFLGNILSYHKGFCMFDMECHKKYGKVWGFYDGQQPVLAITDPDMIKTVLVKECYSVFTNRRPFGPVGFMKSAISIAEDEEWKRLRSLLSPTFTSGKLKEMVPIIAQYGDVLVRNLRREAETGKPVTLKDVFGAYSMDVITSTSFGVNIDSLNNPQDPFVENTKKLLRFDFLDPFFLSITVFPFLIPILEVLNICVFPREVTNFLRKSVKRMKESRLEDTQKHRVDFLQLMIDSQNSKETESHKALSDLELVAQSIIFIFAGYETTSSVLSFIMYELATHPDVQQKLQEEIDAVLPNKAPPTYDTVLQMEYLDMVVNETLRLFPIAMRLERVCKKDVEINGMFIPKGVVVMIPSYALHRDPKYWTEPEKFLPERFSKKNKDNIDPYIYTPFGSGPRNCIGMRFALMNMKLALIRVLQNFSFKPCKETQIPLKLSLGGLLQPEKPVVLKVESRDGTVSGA
Sequence of Phospholipid hydroperoxide glutathione peroxidase GPX4 (Homo sapiens) (P36969 whole entry, looked up): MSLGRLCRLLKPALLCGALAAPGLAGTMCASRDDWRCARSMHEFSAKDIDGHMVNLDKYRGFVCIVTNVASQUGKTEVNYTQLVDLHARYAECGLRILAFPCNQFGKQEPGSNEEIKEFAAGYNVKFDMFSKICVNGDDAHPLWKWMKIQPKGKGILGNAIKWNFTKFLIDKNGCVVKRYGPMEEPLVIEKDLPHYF
Sequence of Cytochrome P450 2D6 (Homo sapiens) (P10635 whole entry, looked up): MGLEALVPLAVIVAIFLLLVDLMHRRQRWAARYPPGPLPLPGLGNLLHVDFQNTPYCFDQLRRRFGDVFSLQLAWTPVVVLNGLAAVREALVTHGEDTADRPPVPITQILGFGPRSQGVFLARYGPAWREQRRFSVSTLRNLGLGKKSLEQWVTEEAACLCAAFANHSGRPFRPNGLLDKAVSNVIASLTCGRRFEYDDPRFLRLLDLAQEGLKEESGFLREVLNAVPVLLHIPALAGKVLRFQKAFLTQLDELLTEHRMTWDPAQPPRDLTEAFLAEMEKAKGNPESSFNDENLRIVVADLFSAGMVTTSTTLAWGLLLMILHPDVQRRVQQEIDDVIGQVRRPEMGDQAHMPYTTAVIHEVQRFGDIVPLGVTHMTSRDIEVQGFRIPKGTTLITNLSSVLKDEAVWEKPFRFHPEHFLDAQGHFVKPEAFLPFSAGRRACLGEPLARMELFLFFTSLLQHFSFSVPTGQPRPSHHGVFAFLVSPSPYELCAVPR
Sequence of Cytochrome P450 2C9 (Homo sapiens) (P11712 whole entry, looked up): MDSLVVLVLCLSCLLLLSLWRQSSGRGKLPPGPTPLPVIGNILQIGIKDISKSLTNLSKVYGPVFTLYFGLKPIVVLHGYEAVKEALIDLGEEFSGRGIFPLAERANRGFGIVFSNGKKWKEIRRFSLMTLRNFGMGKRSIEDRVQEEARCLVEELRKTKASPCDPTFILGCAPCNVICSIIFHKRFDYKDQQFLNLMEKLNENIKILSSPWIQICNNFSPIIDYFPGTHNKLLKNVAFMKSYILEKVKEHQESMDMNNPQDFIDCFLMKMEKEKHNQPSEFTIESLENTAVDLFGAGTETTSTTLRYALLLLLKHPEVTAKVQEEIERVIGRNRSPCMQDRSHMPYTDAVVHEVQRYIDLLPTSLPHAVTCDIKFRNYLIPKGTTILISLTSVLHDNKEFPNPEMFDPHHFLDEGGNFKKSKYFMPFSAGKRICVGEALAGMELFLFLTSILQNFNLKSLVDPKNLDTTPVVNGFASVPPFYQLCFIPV

Question: For CCCCCCCCCCCCCCCC(=O)OC[C@@H](O)[C@H]1OC[C@H](O)[C@H]1O, which Potency [1] is on record?
Answer: The Potency was “inactive”.

Question: What about the Potency [2] of the same compound?
Answer: The Potency was “inactive”.

Question: With C=CCOc1ccc(CC(=O)O)cc1Cl as the compound, how does the Potency [1] read?
Answer: Its Potency is “inactive”.

Question: What about the Potency [2] of the same compound?
Answer: Its Potency is “inactive”.

Question: Which results are given for CC(=O)Nc1c(I)c(C(=O)N[C@H]2C(O)O[C@H](CO)[C@@H](O)[C@@H]2O)c(I)c(N(C)C(C)=O)c1I (some centres not stated)?
Answer: Potency [1]: inactive; Potency [2]: inactive

Question: With FCOC(C(F)(F)F)C(F)(F)F as the compound, how does the Potency [1] read?
Answer: Its Potency is “inactive”.

Question: And the Potency [2]?
Answer: The Potency was “inactive”.

Question: Which Potency [1] does the source give for O=[N+]([O-])O[C@@H]1CO[C@H]2[C@@H]1OC[C@@H]2O here?
Answer: Its Potency is “inactive”.

Question: And the Potency [2]?
Answer: Its Potency is “inactive”.

Question: For CN(C)CCOc1ccc(/C(=C(/CCCl)c2ccccc2)c2ccccc2)cc1, which Potency [1] is on record?
Answer: Its Potency is “inactive”.

Question: And the Potency [2]?
Answer: The Potency was “inactive”.

Question: Which results are given for CS(=O)(=O)c1ccc([C@@H](O)[C@@H](COC(=O)CN)NC(=O)C(Cl)Cl)cc1?
Answer: Potency [1]: inactive; Potency [2]: inactive

Question: Which results are given for CCC(Oc1ccccc1)C(=O)N[C@@H]1C(=O)N2[C@@H]1SC(C)(C)[C@@H]2C(=O)O (some centres not stated)?
Answer: Potency [1]: inactive; Potency [2]: 31.6 µM (active)

Question: Which Potency [1] does the source give for O=P(O)(O)CP(=O)(O)O here?
Answer: The Potency was “inactive”.

Question: And the Potency [2]?
Answer: Its Potency is “inactive”.

Question: Which Potency [1] does the source give for C[C@H](CCC(=O)O)[C@H]1CC[C@H]2[C@@H]3[C@H](O)C[C@@H]4C[C@H](O)CC[C@]4(C)[C@H]3C[C@H](O)[C@]12C here?
Answer: The Potency was “inactive”.

Question: What about the Potency [2] of the same compound?
Answer: The Potency was “inactive”.

Question: What does the source list for CNC(=O)OCc1cccc(COC(=O)NC)n1?
Answer: Potency [1]: inactive; Potency [2]: inactive

Question: For O=C(O[C@H]1CN2CCC1CC2)N1CCc2ccccc2[C@@H]1c1ccccc1, which Potency [1] is on record?
Answer: Its Potency is “inactive”.

Question: And the Potency [2]?
Answer: The Potency was “inactive”.

Question: For C[S+](C)CCC(N)C(=O)O (configuration not stated), which Potency [1] is on record?
Answer: The Potency was “inactive”.

Question: What about the Potency [2] of the same compound?
Answer: Its Potency is “inactive”.

Question: For CN(C)CCC(O)(c1ccccc1)c1ccccc1Cl (configuration not stated), which Potency [1] is on record?
Answer: The Potency was “inactive”.

Question: What about the Potency [2] of the same compound?
Answer: Its Potency is “inactive”.

Question: With Cc1cc(-c2ccc(N=Nc3c(S(=O)(=O)O)cc4cc(S(=O)(=O)O)cc(N)c4c3O)c(C)c2)ccc1N=Nc1c(S(=O)(=O)O)cc2cc(S(=O)(=O)O)cc(N)c2c1O as the compound, how does the Potency [1] read?
Answer: The Potency was “inactive”.

Question: What about the Potency [2] of the same compound?
Answer: The Potency was “inactive”.

Question: What does the source list for NS(=O)(=O)c1cc2c(cc1Cl)NC(Cc1ccccc1)NS2(=O)=O (configuration not stated)?
Answer: Potency [1]: inactive; Potency [2]: inactive

Question: With O=C(O)Cc1cc(I)c(Oc2ccc(O)c(I)c2)c(I)c1 as the compound, how does the Potency [1] read?
Answer: The Potency was “inactive”.

Question: And the Potency [2]?
Answer: The Potency was “inactive”.

Question: What about the outcome [3] of the same compound?
Answer: The outcome was “inactive”.

Question: What about the outcome [4] of the same compound?
Answer: Its outcome is “inactive”.

Question: With CC(C)=CCC/C(C)=C/C=C/C(C)=C/C=C/C(C)=C/C=C/C=C(C)/C=C/C=C(C)/C=C/C=C(\C)CCC=C(C)C as the compound, how does the Potency [1] read?
Answer: The Potency was “inactive”.

Question: And the Potency [2]?
Answer: The Potency was “inactive”.

Question: And the outcome [5]?
Answer: The outcome was “inactive”.

Question: And the outcome [6]?
Answer: Its outcome is “inactive”.

Question: What about the Potency [7] of the same compound?
Answer: The Potency was “inactive”.

Question: What about the Potency [8] of the same compound?
Answer: The Potency was “inactive”.

Question: What does the source list for COC1=C(OC)C(=O)C(C/C=C(\C)CC/C=C(\C)CC/C=C(\C)CC/C=C(\C)CC/C=C(\C)CC/C=C(\C)CC/C=C(\C)CC/C=C(\C)CC/C=C(\C)CCC=C(C)C)=C(C)C1=O?
Answer: Potency [1]: inactive; Potency [2]: inactive; outcome [5]: inactive; outcome [6]: inactive; Potency [7]: inactive; Potency [8]: inactive

Question: Which Potency [1] does the source give for C[C@H]1O[C@@H](O[C@H]2[C@@H](O)C[C@H](O[C@H]3[C@@H](O)C[C@H](O[C@H]4CC[C@@]5(C)[C@H](CC[C@@H]6[C@@H]5C[C@@H](O)[C@]5(C)[C@@H](C7=CC(=O)OC7)CC[C@]65O)C4)O[C@@H]3C)O[C@@H]2C)C[C@H](O)[C@@H]1O here?
Answer: Its Potency is “inactive”.

Question: What about the Potency [2] of the same compound?
Answer: The Potency was “inactive”.

Question: What about the outcome [3] of the same compound?
Answer: Its outcome is “inactive”.

Question: What about the outcome [4] of the same compound?
Answer: The outcome was “inactive”.

Question: And the outcome [9]?
Answer: Its outcome is “inactive”.

Question: And the outcome [10]?
Answer: The outcome was “inactive”.

Question: With O=C(OC[C@H]1O[C@@H](OC(=O)c2cc(O)c(O)c(OC(=O)c3cc(O)c(O)c(O)c3)c2)[C@H](OC(=O)c2cc(O)c(O)c(OC(=O)c3cc(O)c(O)c(O)c3)c2)[C@@H](OC(=O)c2cc(O)c(O)c(OC(=O)c3cc(O)c(O)c(O)c3)c2)[C@@H]1OC(=O)c1cc(O)c(O)c(OC(=O)c2cc(O)c(O)c(O)c2)c1)c1cc(O)c(O)c(OC(=O)c2cc(O)c(O)c(O)c2)c1 as the compound, how does the Potency [2] read?
Answer: The Potency was 4.47 µM (active).

Question: Which Potency [1] does the source give for Oc1ccc(/C=C/c2cc(O)cc(O)c2)cc1 here?
Answer: Its Potency is “inactive”.

Question: And the Potency [2]?
Answer: Its Potency is “inactive”.

Question: What about the outcome [6] of the same compound?
Answer: Its outcome is “inactive”.

Question: With CC1CC(OC(=O)C(O)c2ccccc2)CC(C)(C)C1 (configuration not stated) as the compound, how does the Potency [1] read?
Answer: Its Potency is “inactive”.

Question: What about the Potency [2] of the same compound?
Answer: The Potency was “inactive”.

Question: And the outcome [3]?
Answer: The outcome was “inactive”.

Question: What about the outcome [9] of the same compound?
Answer: The outcome was “inactive”.

Question: What about the outcome [10] of the same compound?
Answer: The outcome was “inactive”.

Question: Which Potency [1] does the source give for O=C(O)/C=C/c1ccccc1 here?
Answer: Its Potency is “inactive”.

Question: What about the Potency [2] of the same compound?
Answer: Its Potency is “inactive”.

Question: And the outcome [5]?
Answer: Its outcome is “inactive”.

Question: What about the outcome [6] of the same compound?
Answer: The outcome was “inactive”.

Question: And the Potency [7]?
Answer: Its Potency is “inactive”.

Question: What about the Potency [8] of the same compound?
Answer: The Potency was “inactive”.

Question: Which results are given for CC/C=C\C/C=C\C/C=C\C/C=C\C/C=C\CCCC(=O)O?
Answer: Potency [1]: inactive; outcome [5]: inactive; outcome [6]: inactive; Potency [7]: inactive; Potency [8]: inactive

Question: Which Potency [2] does the source give for O=C(O)c1cc(O)c2c(c1)[C@H]([C@H]1c3cc(C(=O)O)cc(O)c3C(=O)c3c(O[C@@H]4O[C@H](CO)[C@@H](O)[C@H](O)[C@H]4O)cccc31)c1cccc(O[C@@H]3O[C@H](CO)[C@@H](O)[C@H](O)[C@H]3O)c1C2=O here?
Answer: Its Potency is 1.12 µM (active).

Question: With CC/C=C\C/C=C\C/C=C\CCCCCCCC(=O)O as the compound, how does the Potency [7] read?
Answer: Its Potency is 7.94 µM (active).

Question: For C=C1[C@H](CO)[C@@H](O)C[C@@H]1n1cnc2c(=O)[nH]c(N)nc21, which Potency [1] is on record?
Answer: Its Potency is “inactive”.

Question: And the Potency [2]?
Answer: The Potency was “inactive”.

Question: What about the outcome [3] of the same compound?
Answer: Its outcome is “inactive”.

Question: What about the outcome [4] of the same compound?
Answer: Its outcome is “inactive”.

Question: What about the outcome [9] of the same compound?
Answer: Its outcome is “inactive”.

Question: What about the outcome [10] of the same compound?
Answer: The outcome was “inactive”.
